An excerpt weighted towards active compounds, which were near 19% of everything screened.
TDP1 cell CPT – DT40-hTDP1 cell growth loss with CPT; chicken DT40 Tdp1-/-;hTDP1 cells + 20 nM CPT, ATP luminescence, 48 h; Potency, µM (top dose mostly 46.2 µM), for inactives: top-dose activity change, negative = growth inhibition, usual class: inhibitors; 12% of 420,000 active; AID 686979; also: potency is read from the fitted curve at half-maximal effect; nearly all actives have a fitted effect of over 55% in size
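Cell growth measured by CellTiter-Glo luminescence after a minimum 48 h, 37 C compound exposure with 20 nM CPT in Tdp1-knockout DT40 cells stably expressing hTDP1, seeded 400/well; qHTS titration format.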
HT1080NT lethal – kills 2HG-producing HT-1080-NT fibrosarcoma cells. HT-1080-NT fibrosarcoma viability, CellTiter-Glo ATP luminescence, 48 h. Potency, µM (series often up to 46.1 µM), for inactives: at the top dose activity, negative = less viability, usual class: cytotoxic. 1.6% of 360,000 active. AID 686970;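 also: NT is the 2HG producing partner of a matched IDH1 knockdown line; potency is read from the fitted curve at half-maximal effect; 0% = DMSO-treated cells and -100% = media-only wells without cells; nearly all actives have a fitted effect of over 55% in size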
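Viability by CellTiter-Glo luminescence after 48 h compound exposure at 37C of HT-1080-NT cells (750/well, RPMI, 5% FBS). % activity scaled between DMSO wells and medium-only wells, then curve-fitted and categorized by curve class.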
TDP1 cell noCPT – qHTS for Inhibitors of human tyrosyl-DNA phosphodiesterase 1 (TDP1): qHTS in cells in absence of CPT; DT40 Tdp1-/- hTDP1 cells, no CPT, ATP luminescence, 48 h; Potency, µM (doses to about 46.2 µM), for the others: at the highest dose activity change, negative = growth inhibition, hits mostly inhibitors; 15% of 420,000 active; AID 686978, 2013; also: potency is read from the fitted curve at half-maximal effect; nearly all actives have a fitted effect of over 55% in size
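Luminescent ATP content (CellTiter-Glo) served as the growth readout. Knockout chicken DT40 cells expressing human TDP1 were exposed to compounds without camptothecin for a minimum 48 hr at 37 °C.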
HT1080 IDH1KD tx – kills HT-1080 cells with IDH1 knockdown; HT-1080 IDH1 knockdown viability, ATP luminescence, 48 h; Potency, µM (highest dose often 46.1 µM), inactives show top-dose activity, negative = toxicity, most hits filed as cytotoxic; 2% of 360,000 active;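 also: potency is read from the fitted curve at half-maximal effect; 0% = DMSO wells and -100% = cell-free medium wells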
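% activity derives from luminescence (CellTiter-Glo), normalised to DMSO and no-cell wells. HT-1080-IDH1KD cells, 750/well, had 48 h compound exposure at 37 °C.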
IL1B secr inh – blocks inflammasome-driven IL-1 beta release. THP-1 LPS/ATP IL-1B secretion, AlphaLISA, 16 h; hits give low values. activity change, % at 57.5 µM. 4.7% of 360,000 active. AID 743279; in the data active = activity change below about -50%; inconclusive = mostly about -30% to -49%
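Secreted IL-1B measured by AlphaLISA bead assay after 16 h compound exposure of THP-1 cells; compounds (final up to 57.5 uM) added 1 h before LPS (250 ng/mL) and ATP (1.25 mM) stimulation; lower signal means less secretion.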
* marks the source's active call; other numbers are inactive results; ? = inconclusive; nt = no result shown; [ ] = remark or other dose. Unless noted, calls follow the shape of the dose curve; as a rule, active = well fitted curve in the direction sought with a large enough effect; inconclusive = small, poorly fitted or top-dose-only effect, or another doubt; inactive = no such curve, though single readings can be large; an effect the other way counts as inactive or inconclusive. Unless noted, % is scaled to controls: 0 for no effect and ±100 for the full control effect.

SMILES | TDP1 cell CPT | HT1080NT lethal | TDP1 cell noCPT | HT1080 IDH1KD tx | IL1B secr inh
CC(C)c1nc(SCC(=O)Nc2c[nH]c(=O)[nH]c2=O)c2cnn(-c3ccccc3)c2n1 | 2% | -11% | ? | -8% | 21
O=C(CSCc1ccc(Cl)cc1Cl)Nc1nccs1 | -7% | -3% | 2% | 13% | -2
COc1cc(/C=N/NC(=O)c2c(C)nc3ccc(Cl)cn23)cc(OC)c1OC | ? | -7% | ? | ? | 190
CN=c1scc(-c2ccccc2F)n1/N=C/c1ccc(O)c(O)c1O | 13µM* | -21% | 12µM* | ? | -14
COc1ccc(C(=O)/C=C2/C(=O)Nc3ccccc32)c(OC)c1 | 4.1µM* | 18µM* | 2.6µM* | 23µM* | -101*
CN1C(=C2C(=O)OC(C)(C)OC2=O)Sc2ccccc21 | ? | 3% | 18µM* | 0% | -1
Cc1ccnc2c(N3C(=O)C4C5c6ccccc6C(c6ccccc65)C4C3=O)cccc12 (configuration not stated) | 21µM* | 0% | 16µM* | -22% | ?
CCOc1ccc(N(CC(=O)N2CCCC2)S(=O)(=O)c2ccc(Cl)cc2)cc1 | -19% | 0% | ? | 2% | -3
CCOc1ccc(C(=O)NC(Cc2ccccc2)C(=O)OC)cc1 (configuration not stated) | -22% | 5% | 5% | 13% | 13
CCN(c1ccccc1)S(=O)(=O)c1ccc(C(=O)N(C)Cc2cccs2)cc1 | ? | 4%[9.24 µM] | 23µM* | -6% | -15
O=C(c1cccs1)N1CCN=C1SCc1ccc(F)cc1 | -4% | 0% | 15% | 12% | -3
CC(C)C[C@@H](CN)NC(=O)c1nc[nH]c1C(=O)N[C@@H](C)C(=O)CNC[C@H](C)NC(=O)c1nc[nH]c1C(=O)N[C@@H](Cc1ccccc1)C(=O)O | -8% | 4% | 3% | -2% | 2
Oc1[nH]c2ccccc2c1N=Nc1nncc2ccccc12 | ? | ? | ? | ? | 11
Cc1cc(Cl)ccc1OCC(=O)NN1C(=O)C2C3C=CC(C3)C2C1=O (configuration not stated) | 22% | 13% | -6% | 7% | -14
CCOC(=O)C1=C(COc2ccccc2)NC(=O)NC1c1ccc(Br)cc1 (configuration not stated) | 18µM* | 9% | 16µM* | 0% | ?
CCOc1ccccc1N(C)S(=O)(=O)c1ccc2c(c1)CCN2C(=O)CCC(=O)O | -21% | 0% | 14% | 5% | 9
COc1ccc(/C=N/n2cnc3scc(-c4cccs4)c3c2=O)cc1OC | 18µM* | 8% | ? | 20% | 8
CCNC(=S)N1CCN(c2ccc([N+](=O)[O-])cc2)CC1 | -81% | -8% | -92% | 0% | -14
CCCCCCCCN1C(=O)[C@H](CC(=O)NCc2cccc3ccccc23)C[C@@]2(C(=O)OC)CC(C)(C)CC=C12 | -67% | ? | 12µM* | ? | 0
COc1cccc(-c2cnc3c(NC=O)cc(-c4cc(C)c(O)c(C)c4)cn23)c1 | 3.7µM* | ? | 4.6µM* | ? | 25
Cc1c(N=Cc2ccc(Br)s2)cccc1[N+](=O)[O-] | 1% | ? | -1% | 7% | 4
O=C(/C=C/c1cccs1)c1ccc(N2CCOCC2)cc1 | ? | 1% | ? | 2% | -69*
CNc1ccc(-c2nc(-c3ccncc3)no2)cc1[N+](=O)[O-] | -14% | nt | -6% | nt | nt
CCNC(=O)C1(C)CCCN1Cc1c(F)cccc1F (configuration not stated) | ? | ? | 16µM* | 28% | 0
Cc1ccc(C)c(Cn2c3ccccc3c3cnn(CC(=O)NC4CCCCCC4)c(=O)c32)c1 | ? | nt | 13µM* | nt | nt
SMILES | TDP1 cell CPT | HT1080NT lethal | TDP1 cell noCPT | HT1080 IDH1KD tx | IL1B secr inh
Nc1nonc1-c1nc2ccccc2n1CC(=O)Nc1ccc(F)cc1 | 15µM* | nt | 9.2µM* | nt | nt
CSc1ncc(C(=O)Nc2ccc(C(C)=O)cc2)c(C)n1 | -29% | 9% | -24% | 6% | -24
CCOC(=O)C1CCCCN1C(=O)c1ccc2nc(Cc3ccc(OC)cc3)oc2c1 (configuration not stated) | ? | -8% | ? | -10% | 24
COc1ccc(NC(=O)C(=O)c2cn(CC(=O)N3CCCC3)c3ccccc23)cc1OC | 16µM* | -2% | 13µM* | -23% | -27
CC1(C)C(=O)N(CCN2CCC(C(=O)c3ccc(F)cc3)CC2)c2ccccc21 | 13µM* | -9% | 15µM* | -22% | -3
COc1ccccc1NC(=O)c1ccc(Cl)c(S(=O)(=O)N2CCCCC2)c1 | ? | 0% | ? | -3% | 4

From PubChem BioAssay
